system: ULK2; conditions: concentration: 1 μM, replicates: in singlicate; n = 1
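Also: KINOMEscan kinase panel screen.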

Going from `Clc1ccc(-c2cc(-c3c[nH]nc3-c3ccccn3)ccn2)cc1` [GW681251] to `Fc1ccc(Nc2nccc(-c3c(-c4ccc(Cl)cc4)nn4ncccc34)n2)cc1F` [GW829058], the “%Inh” value rises from 0% to 100%.

`CS(=O)(=O)CCNCc1ccc(-c2ccc3ncnc(Nc4ccc(OCc5ccccc5)c(Cl)c4)c3c2)o1.Cl` [GW574783] and `Oc1ccc2ncnc(Nc3ccc(OCc4ccccc4)cc3)c2c1` [GI262866] are the same in “%Inh” value: 0% for the first, 0% for the second.

Compared with `CN1c2ccc(-c3ccc(C(=O)NCCO)cc3)cc2-c2[nH]ncc2S1(=O)=O`, `COc1ccc(NC(=O)c2ccc(-c3cc(-c4nnc(C)o4)ccc3C)cc2)cc1` [GW595885] is lower in “%Inh” value: 30% for the first, 0% for the second.

`CCc1nc(-c2cccc(N(C)S(=O)(=O)c3ccccc3)c2)c(-c2ccnc(Nc3ccc(N4CCN(C(C)=O)CC4)nc3)n2)s1` [GSK1645895] and `O=C(Nc1ccccc1F)NC1CCN(c2ccnc(Nc3ccc(F)cc3)n2)C1` (stereo not drawn) [GSK1379722] are the same in “%Inh” value: 0% for the first, 0% for the second.

`Cc1ccc(NC(=O)c2cccc(C#N)c2)cc1-c1ccc(C(=O)Nc2ccncc2)cc1` [GSK1398463] and `COc1ccc(NC(=O)Nc2ccc(C)c(-c3ccc(C(=O)Nc4ccncc4)cc3)c2)cc1` [GSK1398475] are the same in “%Inh” value: 0% for the first, 0% for the second.

`CC(C)(C)OC(=O)NC1CCCN(c2cc(-c3ccc4c(N)n[nH]c4c3)nc(N)n2)C1` (stereo not drawn) [GSK2286096] and `COc1ccc(Nc2nccc(N3CCC(NC(=O)Nc4ccc5c(c4)OCO5)C3)n2)cc1` (stereo not drawn) [GSK1379745] are the same in “%Inh” value: 0% for the first, 0% for the second.

First: Cn1ccc2ncnc(Oc3ccc(NC(=O)Nc4cccnc4)c(Cl)c3)c21
Second: O=C(CCO)NCCn1ccc2ncnc(Nc3ccc(Oc4cccc(C(F)(F)F)c4)c(Cl)c3)c21
The “%Inh” value of the first is higher: 8% for the first, 0% for the second.

First: Fc1cccc(COc2ccc(Nc3ncnc4cc[nH]c34)cc2Cl)c1
Second: Fc1cccc(COc2ccc(Nc3ncnc4sc(-c5ccc[nH]5)cc34)cc2Cl)c1 [GW707818]
The “%Inh” value of the first is higher: 14% for the first, 0% for the second.

`Cl.Cl.c1ccc(-c2cc3ccncc3cc2OC2CCNCC2)cc1` [GSK1122999] and `CCCc1ccc(S(=O)(=O)NC2CCN(c3ccnc(Nc4ccc(OC)cc4)n3)C2)cc1` (stereo not drawn) [GSK1379737] are the same in “%Inh” value: 0% for the first, 0% for the second.

`Cc1cccc(-c2nc(Nc3ccc4[nH]nnc4c3)c3ccccc3n2)n1` [GW867587] and `Cl.c1ccc(Cn2ncc3cc(Nc4ncnc5ccccc45)ccc32)cc1` [GW273749] are the same in “%Inh” value: 0% for the first, 0% for the second.

`COc1cc2c(Nc3cccc(NC(=O)c4ccccc4)c3)ncnc2cc1OCCCN1CCOCC1` [GSK223810] and `Cl.Fc1ccccc1COc1ccc(Nc2ncnc3ccc(-c4nnc(C(F)(F)F)o4)cc23)cc1Cl` [GW424170] are the same in “%Inh” value: 0% for the first, 0% for the second.

`Nc1nccc2scc(-c3ccc4c(c3)CCN4C(=O)Cc3cc(F)ccc3F)c12` [GSK2587663] and `Cn1cc(-c2ccc3c(c2)CCN3C(=O)Cc2cccc(C(F)(F)F)c2)c2c(N)ncnc21` [GSK2606414] are the same in “%Inh” value: 0% for the first, 0% for the second.

Going from `FC(F)(F)c1ccc(-c2nn3ncccc3c2-c2ccnc(Nc3cccc(C(F)(F)F)c3)n2)cc1` [GW828205] to `FC(F)(F)c1cc(Nc2nccc(-c3c(-c4ccc(Cl)cc4)nn4ncccc34)n2)ccc1Cl` [GW829351], the “%Inh” value rises from 0% to 6%.

`NC(=O)c1sc(-n2cnc3ccccc32)cc1OCc1ccccc1F` [GSK1024306] and `Cl.O=S(=O)(c1cccc(F)c1)c1ccc(Nc2ncnc3cc(Br)sc23)cc1Cl` [GSK306886] are the same in “%Inh” value: 0% for the first, 0% for the second.

Going from `CCn1c(-c2ccncc2)nc2cnccc21` [SB-735216] to `Fc1ccc(-c2ncn(CCCNCc3ccccc3)c2-c2ccncc2)cc1`, the “%Inh” value rises from 8% to 19%.

Compared with `CNc1nccc(-c2c(-c3ccc(F)cc3)ncn2C2CCN(C)CC2)n1` [SB-222903], `Cl.Cn1ccc(-c2cccc(Nc3ccnc4cc(-c5nccs5)ccc34)c2)n1` [GW525701] is lower in “%Inh” value: 15% for the first, 0% for the second.

Compared with `C[C@@H]1CCN(C(=O)CO)C[C@@H]1N(C)c1ncnc2[nH]ccc12`, `CC(C)(C)c1ccc(-n2cnc3c(N)ncnc32)cc1` [SKF-97263] is higher in “%Inh” value: 0% for the first, 4% for the second.

`COc1ccc(-c2oc3ncnc(N)c3c2-c2ccc(OC)cc2)cc1` [SB-589132] and `O=C(NCCCN1CCCC1=O)c1cnc(NCc2cc(Cl)ccc2Cl)nc1NC1CCNCC1` are the same in “%Inh” value: 0% for the first, 0% for the second.

system: ULK3; conditions: concentration: 1 μM, replicates: in singlicate; n = 1

Compared with `Clc1ccc(-c2cc(-c3c[nH]nc3-c3ccccn3)ccn2)cc1` [GW681251], `Fc1ccc(Nc2nccc(-c3c(-c4ccc(Cl)cc4)nn4ncccc34)n2)cc1F` [GW829058] is higher in “%Inh” value: 1% for the first, 33% for the second.

First: CS(=O)(=O)CCNCc1ccc(-c2ccc3ncnc(Nc4ccc(OCc5ccccc5)c(Cl)c4)c3c2)o1.Cl [GW574783]
Second: Oc1ccc2ncnc(Nc3ccc(OCc4ccccc4)cc3)c2c1 [GI262866]
The “%Inh” value of the first is lower: 0% for the first, 4% for the second.

Compared with `CN1c2ccc(-c3ccc(C(=O)NCCO)cc3)cc2-c2[nH]ncc2S1(=O)=O`, `COc1ccc(NC(=O)c2ccc(-c3cc(-c4nnc(C)o4)ccc3C)cc2)cc1` [GW595885] is higher in “%Inh” value: 0% for the first, 24% for the second.

Going from `CCc1nc(-c2cccc(N(C)S(=O)(=O)c3ccccc3)c2)c(-c2ccnc(Nc3ccc(N4CCN(C(C)=O)CC4)nc3)n2)s1` [GSK1645895] to `O=C(Nc1ccccc1F)NC1CCN(c2ccnc(Nc3ccc(F)cc3)n2)C1` (stereo not drawn) [GSK1379722], the “%Inh” value falls from 9% to 8%.

Going from `Cc1ccc(NC(=O)c2cccc(C#N)c2)cc1-c1ccc(C(=O)Nc2ccncc2)cc1` [GSK1398463] to `COc1ccc(NC(=O)Nc2ccc(C)c(-c3ccc(C(=O)Nc4ccncc4)cc3)c2)cc1` [GSK1398475], the “%Inh” value falls from 15% to 0%.

Compared with `CC(C)(C)OC(=O)NC1CCCN(c2cc(-c3ccc4c(N)n[nH]c4c3)nc(N)n2)C1` (stereo not drawn) [GSK2286096], `COc1ccc(Nc2nccc(N3CCC(NC(=O)Nc4ccc5c(c4)OCO5)C3)n2)cc1` (stereo not drawn) [GSK1379745] is higher in “%Inh” value: 0% for the first, 15% for the second.

`Cn1ccc2ncnc(Oc3ccc(NC(=O)Nc4cccnc4)c(Cl)c3)c21` and `O=C(CCO)NCCn1ccc2ncnc(Nc3ccc(Oc4cccc(C(F)(F)F)c4)c(Cl)c3)c21` are the same in “%Inh” value: 0% for the first, 0% for the second.

Compared with `Fc1cccc(COc2ccc(Nc3ncnc4cc[nH]c34)cc2Cl)c1`, `Fc1cccc(COc2ccc(Nc3ncnc4sc(-c5ccc[nH]5)cc34)cc2Cl)c1` [GW707818] is lower in “%Inh” value: 34% for the first, 1% for the second.

First: Cl.Cl.c1ccc(-c2cc3ccncc3cc2OC2CCNCC2)cc1 [GSK1122999]
Second: CCCc1ccc(S(=O)(=O)NC2CCN(c3ccnc(Nc4ccc(OC)cc4)n3)C2)cc1 (stereo not drawn) [GSK1379737]
The “%Inh” value of the first is lower: 4% for the first, 7% for the second.

Going from `Cc1cccc(-c2nc(Nc3ccc4[nH]nnc4c3)c3ccccc3n2)n1` [GW867587] to `Cl.c1ccc(Cn2ncc3cc(Nc4ncnc5ccccc45)ccc32)cc1` [GW273749], the “%Inh” value rises from 0% to 5%.

Going from `COc1cc2c(Nc3cccc(NC(=O)c4ccccc4)c3)ncnc2cc1OCCCN1CCOCC1` [GSK223810] to `Cl.Fc1ccccc1COc1ccc(Nc2ncnc3ccc(-c4nnc(C(F)(F)F)o4)cc23)cc1Cl` [GW424170], the “%Inh” value falls from 24% to 6%.

Going from `Nc1nccc2scc(-c3ccc4c(c3)CCN4C(=O)Cc3cc(F)ccc3F)c12` [GSK2587663] to `Cn1cc(-c2ccc3c(c2)CCN3C(=O)Cc2cccc(C(F)(F)F)c2)c2c(N)ncnc21` [GSK2606414], the “%Inh” value falls from 6% to 3%.

`FC(F)(F)c1ccc(-c2nn3ncccc3c2-c2ccnc(Nc3cccc(C(F)(F)F)c3)n2)cc1` [GW828205] and `FC(F)(F)c1cc(Nc2nccc(-c3c(-c4ccc(Cl)cc4)nn4ncccc34)n2)ccc1Cl` [GW829351] are the same in “%Inh” value: 0% for the first, 0% for the second.

First: NC(=O)c1sc(-n2cnc3ccccc32)cc1OCc1ccccc1F [GSK1024306]
Second: Cl.O=S(=O)(c1cccc(F)c1)c1ccc(Nc2ncnc3cc(Br)sc23)cc1Cl [GSK306886]
The “%Inh” value of the first is higher: 9% for the first, 8% for the second.

First: CCn1c(-c2ccncc2)nc2cnccc21 [SB-735216]
Second: Fc1ccc(-c2ncn(CCCNCc3ccccc3)c2-c2ccncc2)cc1
The “%Inh” value of the first is higher: 25% for the first, 14% for the second.

`CNc1nccc(-c2c(-c3ccc(F)cc3)ncn2C2CCN(C)CC2)n1` [SB-222903] and `Cl.Cn1ccc(-c2cccc(Nc3ccnc4cc(-c5nccs5)ccc34)c2)n1` [GW525701] are the same in “%Inh” value: 0% for the first, 0% for the second.

First: C[C@@H]1CCN(C(=O)CO)C[C@@H]1N(C)c1ncnc2[nH]ccc12
Second: CC(C)(C)c1ccc(-n2cnc3c(N)ncnc32)cc1 [SKF-97263]
The “%Inh” value of the first is lower: 12% for the first, 17% for the second.

Compared with `COc1ccc(-c2oc3ncnc(N)c3c2-c2ccc(OC)cc2)cc1` [SB-589132], `O=C(NCCCN1CCCC1=O)c1cnc(NCc2cc(Cl)ccc2Cl)nc1NC1CCNCC1` is lower in “%Inh” value: 39% for the first, 0% for the second.

From PMC5540273 (PLoS ONE, 2017)
